Among all 300,000 compounds or so, about 37,000 (12%) were called active. Shown is part of a subset that was picked to be rich in actives. Values without a mark were called inactive. Cut-off read from the data, not from the text of the source: active = max response mostly above about 13% (no sharp cut-off); inactive = mostly below about 14%.
Assay: Cycloheximide Counterscreen for Small Molecule Inhibitors of Shiga Toxin; note: read at 38.3 µM for the half of the compounds with a filed dose; 0% is about no effect
Conditions: cell reporter, cycloheximide protein synthesis inhibition counterscreen; hits give high values

| Compound | max response |
| --- | --- |
| Cc1nnc(SCC(=O)N2CCc3ccccc32)n1-c1ccccc1 | -1.58% |
| CCC(=O)Nc1sc(C(=O)Nc2ccccc2)c(C)c1C(=O)OC | 6.77% |
| Cc1ccc(S(=O)(=O)N2CCC3(CC2)OCCO3)c(C)c1 | -3.35% |
| Cc1c(CN2CCC(CO)(CCOc3ccccc3)CC2)[nH]c2ccc(Cl)cc12 | -1.37% |
| CCNC(=O)c1sccc1-n1cccc1 | 2.68% |
| Cc1c(Cl)cccc1NC(=S)NCc1ccc2c(c1)OCO2 | -1.28% |
| O=C(Cc1ccccc1)NCc1ccc(F)cc1 | 42.5% (active) |
| O=C(CCCCCn1c(=S)[nH]c2ccsc2c1=O)NC1CCCCC1 | -3.34% |
| CN(/C(=N/S(=O)(=O)c1cccs1)c1ccccc1)c1ccc(O)cc1 | 11.5% |
| COc1cccc(C(=O)N/N=C(\C)c2cccc(NC(=O)c3ccc(F)cc3)c2)c1OC | 27.3% (active) |
| Cc1nc2cc(NCc3cccs3)ccc2n1C | 51.1% (active) |
| CC(=O)N1c2ccc(S(=O)(=O)N3CCCC(C(=O)Nc4cccc(F)c4)C3)cc2CC1C (stereo unspecified) | -3.59% |
| COc1cc(/C=N/N2CCN(c3ccccc3)CC2)ccc1OC(C)=O | 15.1% |
| CCCOc1ccc(CNC(=O)C2CCN(c3nn4c(=O)cc(C)nc4s3)CC2)cc1 | -3.96% |
| Cc1ccc(C)c(-n2nnnc2SCC(=O)c2c(N)n(C)c(=O)n(C)c2=O)c1 | -2.92% |
| Cc1cc(C)cc(N(CC(=O)NCCSCc2ccco2)S(C)(=O)=O)c1 | -3.57% |
| CC(=O)Nc1ccc(NC(=O)c2ccc3c(c2)C(=O)N(c2ccccc2C)C3=O)cc1 | -2.35% |
| CCN(CC)S(=O)(=O)c1ccc(N(C)CCc2ccc(OC)c(OC)c2)nc1 | -1.93% |
| FC(F)(F)c1cccc(-c2cc3ccccc3nc2N2CCCC2)c1 | 3.78% |
| Cc1cc(C)cc(C(=O)NCCN2CCOCC2)c1 | -3.62% |
| COc1ccc(CCNS(=O)(=O)c2cn(C)nc2C)cc1 | -0.628% |
| Cc1cccc(NC(=O)COc2ccccc2C)n1 | 47.9% (active) |
| O=C(Nc1ccc(CSc2ccccc2)cc1)c1ccc(CN2CCOCC2)cc1 | -1.82% |

| Compound | max response |
| --- | --- |
| O=C(CSc1nnc(-c2ccco2)n1CC1CCCO1)c1ccccc1 (stereo unspecified) | 8.39% |
| Cc1ccc(C(c2nnnn2CS(=O)(=O)c2ccc(C)cc2)N2CCC(C)CC2)cc1 (stereo unspecified) | 1.26% |
| NS(=O)(=O)c1ccc(NC(=S)N2CCCC2)cc1 | -1.21% |
| C=CCN(c1ccc(Cl)cc1)S(=O)(=O)c1cccc(C(=O)OCC(=O)N(C)C)c1 | -6.49% |
| Cc1nn(-c2ccccc2)c(C)c1/C=C/C(=O)OC(C)C(N)=O (stereo unspecified) | 18.6% (active) |
| O=C(CCc1ccccc1)Nc1ncc([N+](=O)[O-])s1 | 60.9% (active) |
| O=C(NCCc1ccccc1)C1CC1 | 13% |
| Clc1ccc(COn2c(-c3ccc(Cl)cc3Cl)nc3ncccc32)cc1 | -3.82% |
| CCCN(CC1COc2ccccc2O1)C(=S)Nc1ccc(C)cc1 (stereo unspecified) | -5.79% |
| Cc1cc(-c2nnc(SCC(=O)Nc3ccc(S(N)(=O)=O)cc3)n2N)n[nH]1 | 1.41% |
| OCCNc1nc2ccccc2n1-c1ncnc2sc3c(c12)CCC3 | -6.62% |
| COc1ccc(/C(C)=N\NC(=O)c2ccc(-c3ccccc3)cc2)c(F)c1 | 0.503% |
| O=C1COc2ccc(S(=O)(=O)NCCc3ccc(Cl)cc3)cc2N1 | -8.47% |
| COc1cc(/C=C2/C(=O)NN(c3cccc(Cl)c3)C2=O)cc(Br)c1O | 0.32% |
| O=C(O)CCCn1cc(NC(=O)COc2cccc(Cl)c2)cn1 | -1.65% |
| CC(C)CCn1c(=O)c2c(nc3n2CCCN3Cc2ccccc2)n(C)c1=O | -1.82% |
| CC(C)C(=O)Nc1ccc(C(=O)NNC(=O)c2cccs2)cc1 | 19.4% (active) |
| COc1ccc(CC(=O)N/N=C/c2cc([N+](=O)[O-])cc(Br)c2O)cc1 | -2.73% |
| CC(=O)NCCc1ccc(S(=O)(=O)Nc2ccc(C)c(S(=O)(=O)N3CCOCC3)c2)cc1 | -9.24% |
| O=C(Nc1nnc(C2COc3ccccc3O2)o1)c1ccc(F)cc1 (stereo unspecified) | 1.61% |
| C(=N/N1CCN(c2ccccc2)CC1)/c1cccs1 | 36.9% (active) |
| c1ccc(NCc2cccc3ccccc23)nc1 | 9.29% |
| CCNC(=O)N1CCCC(C(=O)c2ccc(-c3ccccc3)cc2)C1 (stereo unspecified) | 35% (active) |

Source: PubChem BioAssay AID2314 (National Center for Advancing Translational Sciences (NCATS), 2010)
